High-throughput results as filed in PubChem BioAssay.
Shown are actives, neighbours in structure and some others; about 0.9% of the full set was active somewhere.
PPARg SRC1 recr: PPARgamma-driven SRC-1 recruitment agonism | P37231 | PPARgamma-SRC-1 coactivator recruitment biochemical assay | activation, % at 8 µM | hit rate 0.41% among 200,000 | AID 631; in the data active = activation above about 19%;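 also: 0% = DMSO and 100% = reference agonist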
Target sequence (P37231 whole entry, looked up): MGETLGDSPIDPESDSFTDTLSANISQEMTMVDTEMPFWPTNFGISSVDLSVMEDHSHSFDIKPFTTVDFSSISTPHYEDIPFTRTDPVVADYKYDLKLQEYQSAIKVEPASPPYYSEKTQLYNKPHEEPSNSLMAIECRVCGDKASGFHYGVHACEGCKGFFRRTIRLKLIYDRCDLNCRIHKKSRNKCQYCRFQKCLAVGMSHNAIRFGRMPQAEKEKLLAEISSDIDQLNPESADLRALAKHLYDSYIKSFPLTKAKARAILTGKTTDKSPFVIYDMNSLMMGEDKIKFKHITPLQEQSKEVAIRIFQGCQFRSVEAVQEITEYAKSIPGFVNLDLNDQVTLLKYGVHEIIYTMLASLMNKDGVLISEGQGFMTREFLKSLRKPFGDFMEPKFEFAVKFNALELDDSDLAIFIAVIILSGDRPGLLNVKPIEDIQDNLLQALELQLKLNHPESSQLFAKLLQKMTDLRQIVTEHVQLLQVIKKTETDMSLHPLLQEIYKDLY
SRC3 TRFRET art: TR-FRET artefact, counter-screen to PPARgamma/SRC-3 agonist assay; PPARgamma/SRC-3 format; hits give high values; TR-FRET ratio at 8 µM; hit rate 0.39% among 99,000; AID 1048
PPARg SRC2 recr: promotes SRC-2 coactivator recruitment by human PPARgamma; AID 1032; PPARgamma LBD-SRC-2 recruitment, biochemical; activation, % at 8 µM; hit rate 0.34% among 200,000; in the data active = activation above about 22%;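 also: 0% = vehicle and 100% = reference agonist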
SRC1 TRFRET art: TR-FRET artefact, counter-screen to PPARgamma/SRC-1 agonist assay | TR-FRET detection artefact counter-screen, emission ratio; hits give high values | TR-FRET ratio at 8 µM | hit rate 0.34% among 99,000; in the data active = TR-FRET ratio above about 2300
PPARg SRC-3 ag: agonists of human PPARgamma SRC-3 coactivator recruitment; P37231; biochemical PPARgamma/SRC-3 coactivator recruitment assay; activation, % at 8 µM; hit rate 0.26% among 200,000; AID 731; in the data active = activation above about 23%;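 also: 0% = DMSO and 100% = reference agonist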
TR-FRET SRC-2 ct: TR-FRET artefact, counter-screen to PPARgamma/SRC-2 agonist assay; hits give high values; TR-FRET ratio at 8 µM; hit rate 0.4% among 200,000
PPARg SRC2 ag: human PPARgamma SRC-2 recruitment agonism, confirmation; activation, % at 8 µM; shares compounds with PPARg SRC-3 ag; hit rate 52% among 790; AID 1297; biochemical SRC-2 recruitment by PPARgamma; in the data active = activation above about 22%;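 also: 0% = vehicle alone and 100% = reference agonist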
PPARg SRC1 ag: confirmation of agonists of SRC-1 recruitment by human PPARgamma | hit rate 43% among 790 | shares compounds with PPARg SRC-3 ag | PPARgamma–SRC-1 coactivator recruitment biochemical assay | activation, % at 8 µM; in the data active = activation above about 20%;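 also: 0% = vehicle wells and 100% = reference agonist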
PPARg SRC3 ag: confirmation of agonists of SRC-3 recruitment by human PPARgamma; activation, % at 8 µM; AID 1301; biochemical PPARgamma-SRC-3 coactivator recruitment, agonist mode; hit rate 29% among 790; shares compounds with PPARg SRC-3 ag; in the data active = activation above about 24%;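 also: 0% = vehicle wells and 100% = reference agonist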
An asterisk follows results filed as active; . = no result given. Rule as the data show it, unless noted: active = TR-FRET ratio above about 2000; inactive = the rest.

SMILES | PPARg SRC1 recr | SRC3 TRFRET art | PPARg SRC2 recr | SRC1 TRFRET art | PPARg SRC-3 ag | TR-FRET SRC-2 ct | PPARg SRC2 ag | PPARg SRC1 ag | PPARg SRC3 ag
O=C(NCCCN1CCOCC1)C(=O)NCc1ccco1 | -3.4 | 1374 | 1.2 | 1744 | 1.7 | 1405 | . | . | .
Cc1cc(C)c(NC(=O)CSc2nc3ccc(NC(=O)CSc4nnnn4Cc4ccccc4)cc3s2)c(C)c1 | 9.5 | . | 23.7* | . | 15.2 | 1906 | 8.9 | 9.6 | 7.6
CCCCOC(=O)CCNc1n[nH]c(=O)[nH]c1=O | 0.6 | 1615 | -1.0 | 1708 | -3.9 | 1395 | . | . | .
CNC(=S)N1N=C(c2ccc(Br)cc2)CC1c1ccc(OC)cc1 (stereo not given) | 22.9* | 2788* | 17.8 | 2835* | 20.7 | 2412* | 36.9* | 29.9* | 21.1
Oc1cc2c(cc1O)C1c3ccc(O)c(O)c3OCC1(O)C2 (stereo not given) | 27.1* | 1777 | 21.6 | 2256 | 10.1 | 1683 | 8.7 | 6.4 | 2.3
CC(C)CSC1=NSC2=NC(=O)/C(=C\c3coc4ccccc4c3=O)C(=N)N12 | 6.7 | 1817 | 4.6 | 1912 | 11.5 | 1797 | . | . | .
CCn1c(=O)cc(SCC(=O)NCc2ccco2)c2ccccc21 | 22.4* | . | 32.8* | . | 30.2* | 1824 | 27.2* | 18.2 | 15.9
CN(C)/C=C/C(=O)c1ncc(C(F)(F)F)cc1Cl | -2.6 | 1611 | 0.7 | 1800 | 10.5 | 1654 | . | . | .
O=C(NC(=S)Nc1nc2ccc(F)cc2s1)c1ccco1 | 7.1 | 1443 | 8.1 | 1913 | 3.4 | 1549 | . | . | .
N#C/C(=C\c1ccc(N2CCOCC2)o1)C(=O)NCC1CCCO1 (stereo not given) | 20.5* | 1833 | 13.6 | 2143 | 4.0 | 2010* | 9.5 | 5.2 | 6.3
CC(Sc1nnc(-c2ccc(Cl)cc2Cl)n1Cc1ccccc1)C(=O)Nc1nccs1 (stereo not given) | 37.1* | . | 6.8 | . | 17.9 | 1618 | 18.6 | 28.0* | 26.3*
O=S(=O)(c1ccccc1)c1cnn2c(C(F)(F)F)cc(-c3ccccc3)nc12 | 2.5 | . | 2.7 | . | 0.0 | 1466 | . | . | .
C#CCn1cc(/C=N/Nc2nc3ccccc3[nH]2)c2ccccc21 | 14.8 | 1807 | 29.9* | 2389* | 12.8 | 1820 | 7.1 | 11.0 | 7.6
CC(C)CN1CCNC(=O)C1CC(=O)NCCCN1CCCc2ccccc21 (stereo not given) | 2.9 | 1572 | 0.2 | 1778 | 1.0 | 1845 | . | . | .
CCCC(=O)Nc1nc(C)c(C(C)=O)s1 | 35.1* | 2466* | 30.3* | 2803* | 20.9 | 2441* | 32.1* | 21.3* | 20.9
O=C(CSc1ccccc1)Nc1ccc(C(=O)Nc2ccc(O)cc2)cc1 | 26.2* | 1821 | 37.4* | 1849 | 18.3 | 1725 | 29.8* | 21.6* | 18.2
CCOc1ccc(NC2OCC(O)C(O)C2O)c([N+](=O)[O-])c1 (stereo not given) | 4.0 | 1596 | -6.5 | 1759 | -1.7 | 1560 | . | . | .
O=c1c(Cc2ccccc2)c(O)ccn1C1CCCCCCC1 | -4.0 | 1559 | 2.9 | 1566 | 3.0 | 1441 | . | . | .
COC(=O)c1c(NC(=O)C2CC2)sc(C(=O)Nc2ccccc2)c1C | -0.9 | 1537 | 4.8 | 1759 | 3.3 | 1424 | . | . | .
Oc1c(Br)cc(C=Nc2ccc3nc(-c4ccccc4)[nH]c3c2)c(O)c1Br | 21.6* | 1961 | 12.2 | 1998 | 12.2 | 1907 | 15.4 | 14.6 | 8.7
N#Cc1cc2c(nc1SCC(=O)Nc1sc3c(c1C#N)CCC3)CCCC2 | 13.8 | . | 9.8 | . | 2.5 | 1572 | . | . | .
CCn1c(=O)cc(SCC(=O)NCCCN2CCC(C)CC2)c2ccccc21 | 13.5 | 1905 | 25.8* | 2386* | 8.9 | 1872 | 20.9 | 13.0 | 12.4
O=C(Nc1cccnc1)c1sc2cccc(F)c2c1Cl | 6.9 | 1729 | 5.0 | 1937 | 2.6 | 1497 | . | . | .
Cn1c(=O)cc(OCC(=O)NCCCN2CCN(Cc3ccccc3)CC2)c2ccccc21 | 3.4 | . | 7.6 | . | 3.6 | 1472 | . | . | .
C=CCn1c(SCC#N)nc2sc(CC)cc2c1=O | 1.4 | 1682 | 6.9 | 1795 | -4.8 | 1502 | . | . | .
SMILES | PPARg SRC1 recr | SRC3 TRFRET art | PPARg SRC2 recr | SRC1 TRFRET art | PPARg SRC-3 ag | TR-FRET SRC-2 ct | PPARg SRC2 ag | PPARg SRC1 ag | PPARg SRC3 ag
COC(=O)c1cc(Cl)c(NC(=O)c2cc3ccccc3o2)cc1OC | 96.8* | . | 50.1* | . | 105.1* | 3198* | 58.7* | 52.8* | 40.0*
O=c1oc(-c2ccco2)nc2c1cnn2-c1ccccc1 | 20.4* | . | 14.3 | . | 3.1 | 1579 | 6.9 | 15.6 | 22.9
CCOc1ccc(/C(O)=C2\C(=O)C(=O)N(c3cc(C)on3)C2c2ccccc2OC)cc1 (stereo not given) | 27.3* | . | 34.0* | . | 41.6* | 2300* | 35.9* | 30.9* | 21.8
Cc1cc(C=NCCCO)c(C)n1-c1cc(Cl)ccc1Cl | 10.0 | 1660 | 3.3 | 2040 | 1.7 | 1684 | . | . | .
Fc1cccc(CSc2ncnc3c2oc2ccccc23)c1 | 35.5* | . | 45.4* | . | 41.6* | 2464* | 38.6* | 27.2* | 27.5*
CCCC[N+](CC#Cc1ccccc1)(CCCC)CCCS(=O)(=O)[O-] | 4.2 | 1604 | -4.2 | 1770 | 0.2 | 1595 | . | . | .
S=c1nc[nH]c2c1[nH]c1ccccc12 | 29.4* | . | 37.6* | . | 48.3* | 2670* | 15.3 | 5.0 | 10.8
COc1ccc(Cl)cc1NC(=O)CCc1nc(-c2ccccc2F)no1 | 2.4 | 1584 | 1.2 | 1865 | 0.6 | 1619 | . | . | .
COc1ccc([N+](=O)[O-])cc1NC(=O)c1ccc(Br)s1 | 22.0* | 2129* | 16.6 | 2669* | 12.7 | 2056* | 19.7 | 13.2 | 5.8
O=C(NCc1ccc(Cl)cc1)C(=O)NCC1OCCN1C(=O)c1ccc(Cl)cc1 (stereo not given) | 4.6 | 1492 | -0.1 | 1719 | 1.3 | 1645 | . | . | .
CCN(CC)CCN1C(=O)C(O)=C(C(=O)c2cc3ccccc3o2)C1c1cccnc1 (stereo not given) | 33.0* | . | 39.5* | . | 52.2* | 2274* | 11.3 | 7.7 | 8.2
COc1cc2cccc(OC)c(=O)c2c(O)c1OC | 6.0 | 1498 | 2.8 | 1983 | -1.9 | 1681 | . | . | .
CCCCOC(=O)C(C)Nc1n[nH]c(=O)[nH]c1=O (stereo not given) | 0.4 | . | 3.2 | . | 2.7 | 1335 | . | . | .
CSc1cccc(NC(=O)/C=C/c2cccc(Cl)c2)c1 | -5.7 | 1576 | -0.7 | 1789 | -1.3 | 1627 | . | . | .
CC(=O)c1ccc(N2CCN(C(=O)c3ccc(Cn4c(=S)[nH]c5ccc(N6CCOCC6)cc5c4=O)cc3)CC2)cc1 | 39.6* | 3877* | 36.7* | 4282* | 34.7* | 3627* | 19.3 | 14.8 | 12.2
COc1ccccc1CCc1nnc(CCC(=O)NC(C)Cc2cccs2)o1 (stereo not given) | 2.4 | 1558 | -5.4 | 1547 | 2.6 | 1257 | . | . | .
CCN(CC)c1ccc(/C=C2/C(=O)ON=C2C)cc1 | 18.0 | 1737 | 11.4 | 2156 | 25.9* | 1519 | 15.2 | 10.8 | 14.1
Cc1ccc(-c2csc3nnc(SCC(=O)Nc4cccc(C)n4)n23)cc1 | 20.6* | . | 9.6 | . | 9.8 | 1744 | 3.5 | 5.2 | 5.3
